Measurements published in PubChem BioAssay (Tox21).
Several values for one entry are separate records, joined by “and”; a condition that tells them apart may be missing. Identical values can stand only once. Inconclusive results are not listed. Where a call stands in place of a potency, no number is given. Activity calls are given as the source filed them. The call rests on the fitted dose curve.
Potency means the concentration at half of the fitted maximal effect.

Experiment: qHTS assay for small molecule agonists of the p53 signaling pathway (AID 651631); further: nearly all actives have a fitted effect of over 15% in size
Conditions: HCT-116 p53RE-bla reporter, beta-lactamase FRET ratio, 16 h; series mostly up to 73.3 µM
Excerpt: U.S. Tox21 Program National Center for Advancing Translational Sciences [NCATS] NIH Chemical Genomics Center [NCGC] U.S. Environmental Protection Agency [EPA] National Institutes of Environmental Health Sciences [NIEHS] National Toxicology Program [NTP] U.S. Food and Drug Administration [FDA] Tox21 Assay Overview: p53, a tumor suppressor protein, is activated following cellular insult, including DNA damage and other cellular stresses. The activation of p53 regulates cell fate by inducing DNA repair, cell cycle arrest, apoptosis, or cellular senescence. The activation of p53, therefore, is a good indicator of DNA damage and other cellular stresses. The CellSensor p53RE-bla HCT-116 cell line (Invitrogen) contains a stably integrated beta-lactamase reporter gene under control of the p53 response elements. The activation of the reporter gene under culture conditions can be detected by fluorescence intensity. This cell line was used to screen the Tox21 compound library in a 1536-well plate format and to identify agonists that activate the p53 signaling pathway.
Tox21 Assay Protocol Summary: The p53RE-bla cells were dispensed at 4,000 cells/5 ul/well in 1536-well black wall/clear bottom plates using a Multidrop dispenser. After the assay plates were incubated at a 37 C/5% CO2 incubator for 5 hours, 23 nL of compounds dissolved in DMSO, positive controls or DMSO only was transferred to the assay plate by a pin tool. The plates were incubated at 37 C for 16 hours. After 1 uL of LiveBLAzerTM B/G FRET substrate was added using a Flying Reagent Dispenser, the plates were incubated at room temperature for 2 hours, and fluorescence intensity was measured by an Envision plate reader.
For `COc1ccc(C(=O)CC(=O)c2ccc(C(C)(C)C)cc2)cc1`, the Potency was “inactive”.
In the case of `CC(C)CC(C)(O)C#CC(C)(O)CC(C)C` (stereo not given), the Potency is reported as “inactive”.
With `CCC(C)CO` (stereo not given) the Potency was “inactive”.
For `CC(=O)Oc1ccccc1C(=O)Nc1ncc([N+](=O)[O-])s1`, the Potency was 5.96 µM (active).
In the case of `CCCCCCCCCCCO`, the Potency is reported as “inactive”.
With `O=Cc1ccccc1O` the Potency was “inactive”.
For `c1ccc2c(c1)Oc1ccccc1S2`, the Potency was “inactive”.
In the case of `Cc1cccc(C(=O)O)c1`, the Potency is reported as “inactive”.
For `Nc1ccc(S(=O)(=O)Nc2cnc3ccccc3n2)cc1`, the Potency was “inactive”.
For `CC(C(=O)O)c1cccc(C(=O)c2ccccc2)c1` (stereo not given), the Potency was “inactive”.
In the case of `O=C=Nc1ccc(Cc2ccc(N=C=O)cc2)cc1`, the Potency is reported as “inactive”.
In the case of `C[C@]12CCC(=O)C=C1CC[C@@H]1[C@@H]2C(=O)C[C@@]2(C)[C@H]1CC[C@]2(O)C(=O)CO`, the Potency is reported as “inactive”.
With `Cc1[nH]c(=O)c(C#N)cc1-c1ccncc1` the Potency was “inactive”.
For `O=C(Nc1ccc(Cl)cc1)Nc1ccc(Cl)c(Cl)c1`, the Potency was 7.5 µM (active) and 5.42 µM (active) and 15.4 µM (active).
For `CCCCC(CC)COP(=O)(OCC(CC)CCCC)OCC(CC)CCCC` (stereo not given), the Potency was “inactive”.
In the case of `Nc1ccc(Cl)cc1Cl`, the Potency is reported as “inactive”.
With `CC(=O)c1ccccn1` the Potency was “inactive”.
In the case of `OC1CCCCCCCCCCC1`, the Potency is reported as “inactive”.
For `C#C[C@]1(O)CC[C@H]2[C@@H]3CCc4cc(OC)ccc4[C@H]3CC[C@@]21C`, the Potency was “inactive”.
For `Nc1ccccc1N`, the Potency was 62.6 µM (active) and 27.3 µM (active).
With `Cn1cnc([N+](=O)[O-])c1Sc1ncnc2nc[nH]c12` the Potency was 24.2 µM (active).
In the case of `COC(C)COC(C)COC(C)CO` (stereo not given), the Potency is reported as “inactive”.
With `c1ccc2c(c1)c1cccc3ccc4cccc2c4c31` the Potency was 60.7 µM (active).
In the case of `Cc1c(OCC(F)(F)F)ccnc1CS(=O)c1nc2ccccc2[nH]1` (stereo not given), the Potency is reported as “inactive”.
For `CC(C)OC=O`, the Potency was “inactive”.
For `Brc1cc(Oc2cc(Br)c(Br)c(Br)c2Br)c(Br)c(Br)c1Br`, the Potency was “inactive”.
In the case of `C=C(C)C1CC=C(C)CC1` (stereo not given), the Potency is reported as “inactive”.
With `OC(CCl)CCl` the Potency was “inactive”.
With `CCOCCOCCO` the Potency was “inactive”.
In the case of `Nc1ncn([C@@H]2O[C@H](CO)[C@@H](O)[C@H]2O)c(=O)n1`, the Potency is reported as 2.11 µM (active) and 4.86 µM (active).
With `CN(C)c1nc(N(C)C)nc(N(C)C)n1` the Potency was “inactive”.
With `C[C@]12CC[C@H]3[C@@H](CCC4=CC(=O)CC[C@@]43C)[C@@H]1CC[C@@H]2C(=O)CO` the Potency was “inactive”.
In the case of `CC(C)(C)NC(=O)[C@H]1CC[C@H]2[C@@H]3CC[C@H]4NC(=O)C=C[C@]4(C)[C@H]3CC[C@]12C`, the Potency is reported as “inactive”.
With `O=C(Nc1ccc([N+](=O)[O-])cc1Cl)c1cc(Cl)ccc1O` the Potency was 298 nM (active) and 611 nM (active).
In the case of `CC(C)Oc1ccc2c(=O)c(-c3ccccc3)coc2c1`, the Potency is reported as “inactive”.
With `CC(CCC(=O)O)(c1ccc(O)cc1)c1ccc(O)cc1` the Potency was “inactive”.
For `O=S(=O)(O)c1ccc(O)cc1`, the Potency was “inactive”.
In the case of `O=C(c1ccccc1)c1ccc(O)cc1O`, the Potency is reported as “inactive”.
In the case of `COC(=O)CCC(=O)OC`, the Potency is reported as “inactive”.
For `C#C[C@]1(O)CC[C@H]2[C@@H]3CCC4=Cc5oncc5C[C@]4(C)[C@H]3CC[C@@]21C`, the Potency was “inactive”.
